PubChem BioAssay (NCATS)
Records with an inconclusive call do not appear. Where a call stands in place of a potency, no number is given. Active and inactive are the calls of the source. The call rests on the fitted dose curve; in most records, active means well fitted inhibition curve with a large enough effect; inconclusive means small, poorly fitted or top-dose-only effect; inactive means flat fitted curve, though single readings scatter.

Tested on: CRL-7250
Assay: qHTS assay to identify novel small-molecules to repurpose for Merkel cell carcinoma treatment (AID 1296009); further: nearly all actives have a fitted effect of over 60% in size
Conditions: MCC and control cell lines, CellTiter-Glo viability, 72 h; series mostly up to 92 µM
How it was run: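 Cell viability, measured as CellTiter-Glo luminescence, was normalized between DMSO and no-cell wells. The cells had been exposed to 8- or 11-point compound dilutions for 72 hr at 37 degree celsius.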

Molecule | outcome | Potency
CC(=O)N[C@@H](CCCCN)C(=O)N(C)[C@@H](CC(C)C)C(=O)N[C@H](C(=O)N(C)[C@@H](Cc1ccccc1)C(=O)N[C@H](Cc1ccccc1)C(N)=O)C(C)C | inactive [at 4.96 µM] | 
C[C@@H]1O[C@@H](O[C@H]2[C@H](O[C@H]3CC[C@@]4(C)C(CC[C@]5(C)C4CC=C4[C@@H]6CC(C)(C)CC[C@]6(C(=O)O[C@@H]6OC[C@H](O)[C@H](O)[C@H]6O[C@@H]6O[C@@H](C)[C@H](O[C@@H]7O[C@H](CO)[C@@H](O)[C@H](O)[C@H]7O)[C@H](O)[C@H]6O)[C@H](O)C[C@]45C)C3(C)C)O[C@H](CO)[C@@H](O[C@@H]3OC[C@@H](O)[C@H](O)[C@H]3O)[C@@H]2O)[C@H](O)[C@H](O)[C@H]1O (some centres not stated) | inactive [at 9.27 µM] | 
C[C@@H]1O[C@@H](O[C@H]2[C@H](O)[C@@H](O)[C@H](OC[C@H]3O[C@@H](OC(=O)[C@]45CCC(C)(C)C[C@H]4C4=CCC6[C@@]7(C)C[C@@H](O)[C@H](O)[C@@](C)(CO)C7[C@H](O)C[C@@]6(C)[C@]4(C)CC5)[C@H](O)[C@@H](O)[C@@H]3O)O[C@@H]2CO)[C@H](O)[C@H](O)[C@H]1O (some centres not stated) | inactive [at 9.27 µM] | 
C[C@@H]1O[C@@H](O[C@H]2[C@H](OC(=O)[C@]34CCC(C)(C)C[C@H]3C3=CCC5[C@@]6(C)C[C@H](O)[C@H](O[C@@H]7O[C@H](C(=O)O)[C@@H](O)[C@H](O)[C@H]7O)[C@@](C)(CO)C6[C@H](O)C[C@@]5(C)[C@]3(C)C[C@H]4O)O[C@@H](CO)[C@@H]2O)[C@H](O)[C@H](O)[C@H]1O[C@@H]1OC[C@@H](O)[C@H](O[C@H]2OC[C@](O)(CO)[C@H]2O)[C@H]1O (some centres not stated) | inactive [at 9.27 µM] | 
CC(=O)/C=C/C1C(C)CC(O[C@@H]2O[C@H](CO)[C@@H](O)[C@H](O)[C@H]2O)CC1(C)C (some centres not stated) |  | inactive
H-DPPDPDRFYGMM-NH2 |  | inactive
COC(=O)C1=COC(O[C@@H]2O[C@H](CO)[C@@H](O)[C@H](O)[C@H]2O)[C@H]2[C@@H]1[C@H](OC(=O)CCc1ccc(O)cc1)C[C@]2(C)O (some centres not stated) |  | inactive
C/C=C/[C@@H]1C=C[C@@H]2C[C@H](C)CC[C@H]2[C@]1(C)/C(O)=C1/C(=O)[C@@H](CO)N(C)C1=O |  | inactive
CO[C@@H](Cc1ccc(OCCc2nc(-c3ccccc3)oc2C)c2ccsc12)C(=O)O |  | inactive
O=C(O)CCc1cccc(O[C@@H]2O[C@H](CO)[C@@H](O)[C@H](O)[C@H]2O)c1O |  | inactive
COC(=O)[C@@H](NC(=O)[C@H](CC(C)C)NC(=O)N(Cc1ccccc1)C[C@@H](O)[C@H](Cc1ccccc1)NC(=O)OC(C)(C)C)C(C)C | inactive [at 9.27 µM] | 
Nc1nc2c(s1)CCN(Cc1ccc(Cl)cc1)CC2 |  | inactive
COc1cc(OC)cc(-c2ccc3c(-c4ccc(F)cc4)[nH]nc3n2)c1 |  | inactive
CC1C(=O)CC2C3C(O)CC(C(=O)O)C12CC3(C)C (configuration not stated) |  | inactive
CCC(=O)N[C@@H]1Cc2ccccc2[C@H](c2ccccc2)C1 |  | inactive
C[C@@H]1CC[C@]2(C(=O)O[C@@H]3O[C@H](CO[C@@H]4O[C@H](CO)[C@@H](O)[C@H](O)[C@H]4O)[C@@H](O)[C@H](O)[C@H]3O)CC[C@]3(C)C(=CCC4[C@@]5(C)CC[C@H](O)[C@](C)(C(=O)O)C5CC[C@]43C)[C@@H]2[C@]1(C)O (some centres not stated) | inactive [at 9.27 µM] | 

Molecule | outcome | Potency
CC1=C2C(=O)C=C(CO)[C@@H]2[C@H]2OC(=O)[C@H](C)[C@@H]2[C@@H](O)C1 |  | inactive
O=C1COc2nccc(-c3ccccc3F)c2CN1Cc1cc(C(F)(F)F)cc(C(F)(F)F)c1 |  | inactive
C=C1CC[C@H]2[C@@](C)(CCC(OC3OC(CO)C(O)C(O)C3O)[C@@]2(C)CO)C1C(=O)CC1=CCOC1=O (some centres not stated) |  | inactive
Cc1ccc(NC(=O)C(=O)NC2CC(C)(C)NC(C)(C)C2)cc1 |  | inactive
OC1COC(OCC2OC(OCCc3ccccc3)C(O)C(O)C2O)C(O)C1O (configuration not stated) |  | inactive
CC1(C)CC[C@@]2(C(=O)O[C@@H]3O[C@H](CO)[C@@H](O)[C@H](O)[C@H]3O)C(C1)C1=CCC3[C@@]4(C)CC[C@@H](O[C@@H]5O[C@H](C(=O)O)[C@@H](O[C@@H]6OC[C@@H](O)[C@H](O)[C@H]6O)[C@H](O[C@@H]6OC[C@](O)(CO)[C@H]6O)[C@H]5O)C(C)(C)C4CC[C@@]3(C)[C@]1(C)C[C@H]2O (some centres not stated) | inactive [at 9.27 µM] | 
CC(=O)N(O)CCCCCN1C(=O)CCC1=O |  | inactive
Cn1c(SCC(=O)N2CCC[C@H]2C(=O)Nc2ccccc2-c2ccccc2)nc2ccccc21 |  | inactive
O=C(Nc1ccccc1Br)NC1CCN(c2ccc(C(F)(F)F)cn2)C1 (configuration not stated) |  | inactive
C[C@@H]1O[C@@H](OC[C@H]2O[C@@H](OCc3ccccc3)[C@H](O)[C@@H](O)[C@@H]2O)[C@H](O)[C@H](O)[C@H]1O |  | inactive
COc1cc(C2Oc3c(OC)cc(/C=C/C(=O)OC[C@H]4O[C@@H](OC(C)(C)C(=O)O)[C@H](O)[C@@H](O)[C@@H]4O)cc3C2CO)ccc1O (some centres not stated) |  | inactive
COc1cc(/C=C/C(=O)O[C@H]2C[C@@H]3C(C(=O)O)=CO[C@@H](O[C@@H]4O[C@H](CO)[C@@H](O)[C@H](O)[C@H]4O)[C@@H]3[C@H]2C)ccc1O |  | inactive
COC1=CC(=O)O[C@@H](/C=C/c2ccccc2)[C@@H]1O |  | inactive
O=C(NCc1nc2ccccc2c(=O)n1-c1ccc(F)cc1)Nc1ccc(Cl)c(C(F)(F)F)c1 |  | inactive
Clc1cccc(COc2cncc(N3CCNCC3)n2)c1 |  | inactive
CC1(C)CCC(C)(C)c2cc3c(cc21)Sc1ccccc1N=C3c1ccc(C(=O)O)cc1 |  | inactive
